Rac1 wt modul: modulators of human Rac1 wildtype GTP binding. 0.27% of 190,000 active. GTP binding activity (% of control), % at 10 µM. GST-Rac1 beads, fluorescent GTP binding, flow cytometry; actives lie on both sides; 0 = cold GTP competed, 100 = untreated. AID 757. P63000;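 active = GTP binding activity at least 20 points away from the 100% control level, either lower or higher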
Cdc42 wt: modulators (inhibitors or activators) of GTP binding to human Cdc42 wildtype; GST-Cdc42 beads, Bodipy-GTP binding, flow cytometry; actives lie on both sides; P60953; 0.2% of 190,000 active; percent activity (GTP binding), % at 10 µM; AID 761;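 active = percent activity GTP binding at least 20 points away from the 100% baseline, either down as inhibitor or up as activator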;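 also: median bead fluorescence of bound Bodipy-FL-GTP at 100 nM; 0% = excess unlabeled GTP control and 100% = no compound control; below 100% means less GTP binding so inhibitor and above means activator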
Target sequence (P60953 whole entry, looked up): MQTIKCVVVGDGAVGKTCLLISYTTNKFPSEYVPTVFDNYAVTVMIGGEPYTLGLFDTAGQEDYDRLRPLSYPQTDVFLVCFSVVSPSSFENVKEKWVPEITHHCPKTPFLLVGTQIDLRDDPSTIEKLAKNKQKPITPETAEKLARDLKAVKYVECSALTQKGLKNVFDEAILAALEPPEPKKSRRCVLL
Rab2A wt mod: changes GTP binding to wildtype dog Rab2A, up or down; GST-Rab2 wt beads, Bodipy-GTP binding, flow cytometry; GTP binding activity, % at 10 µM; 0.19% of 190,000 active; P61105;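 active = GTP binding activity at least 20 points away from 100%, either lowered or raised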;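 also: 0% = beads with excess unlabeled GTP and 100% = no-compound control corrected for plate trend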
HRas wt GTP: human HRas wildtype GTP binding, change in either direction | P01112 | GST-Ras wt beads, Bodipy-FL-GTP binding, flow cytometry; actives lie on both sides | GTP binding activity, % at 10 µM | 0.14% of 190,000 active | AID 759;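 active = GTP binding activity at least 20% away from the 100% baseline, either lowered as inhibitor or raised as activator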;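 also: 0% = unlabeled GTP competition control and 100% = no-compound control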
Rab7 wt modul: modulators of GTP binding to dog Rab7 wildtype GTPase. GST-Rab7 beads, fluorescent GTP binding, flow cytometry; actives lie on both sides; untreated = 100%, excess cold GTP = 0%. GTP binding activity (percent of control), % at 10 µM. 0.055% of 190,000 active;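 active = fluorescent GTP binding to Rab7 beads changed by at least 20 points from the 100% baseline, either direction, mostly lower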;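 also: median green fluorescence of bound Bodipy-FL-GTP per Rab7 bead population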
Rac1 mut GTP: alters GTP binding to activated mutant human Rac1; percent activity (GTP binding), % at 10 µM; 0.11% of 190,000 active; P63000; GST-Rac1 activated beads, fluorescent GTP binding, flow cytometry; actives lie on both sides; 100% means binding = to untreated wells;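 active = GTP binding at least 20 percentage points away from the 100% baseline, in either direction, so actives lie on both sides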
Numbers without * were called inactive; [ ] = dose if it differs, or a comment. An excerpt weighted towards active compounds, which were near 0.38% of everything screened.

Screening Cc1sc(-n2c(C)cc(C=C3C(=O)NC(=O)NC3=O)c2C)c(C#N)c1C returned Rac1 wt modul 79*, Cdc42 wt 81, Rab2A wt mod 82, HRas wt GTP 85, Rab7 wt modul 89 and Rac1 mut GTP 78*.
`Cc1nc2c(=O)n(C)c(=O)nc-2n(C)n1` gave Rac1 wt modul 106, Cdc42 wt 77*, Rab2A wt mod 85, HRas wt GTP 88, Rab7 wt modul 87 and Rac1 mut GTP 82.
`COc1ccc(CNC(C)Cc2cccs2)cc1` (stereo not drawn) gave Rac1 wt modul 95, Cdc42 wt 96, Rab2A wt mod 98, HRas wt GTP 96, Rab7 wt modul 96 and Rac1 mut GTP 94.
COc1ccc(C(=O)CC2(CC(=O)c3ccc(OC)cc3)C(=O)N(C)C(=O)N(C)C2=O)cc1 was read as Rac1 wt modul 100, Cdc42 wt 99, Rab2A wt mod 99, HRas wt GTP 101, Rab7 wt modul 100 and Rac1 mut GTP 94.
Screening CCn1nc(/C=C/c2ccccc2)nc2c(=O)n(C)c(=O)nc1-2 returned Rac1 wt modul 96, Cdc42 wt 76*, Rab2A wt mod 83, HRas wt GTP 82, Rab7 wt modul 92 and Rac1 mut GTP 83.
Cc1c(N=Nc2c(O)[nH]c(=S)[nH]c2=O)c(=O)n(-c2ccccc2)n1C was read as Rac1 wt modul 105, Cdc42 wt 104, Rab2A wt mod 100, HRas wt GTP 102, Rab7 wt modul 101 and Rac1 mut GTP 98.
For CN1C(=O)N(C)C(=O)C2(Cc3c(ccc4ccccc34)N(C)C2)C1=O the results were Rac1 wt modul 86, Cdc42 wt 86, Rab2A wt mod 91, HRas wt GTP 96, Rab7 wt modul 96 and Rac1 mut GTP 79*.
For Cn1c(O)c(C(=N)COc2cccc(Cl)c2)c(=O)n(C)c1=O the results were Rac1 wt modul 99, Cdc42 wt 98, Rab2A wt mod 98, HRas wt GTP 98, Rab7 wt modul 100 and Rac1 mut GTP 98.

Assay outcomes deposited in PubChem by NMMLSC.
